Bioassay records as filed in PubChem BioAssay.
A selection: hits, their analogues and other compounds. The true share with any hit is near 2.8%.
Pol kappa inh = inhibitors of human DNA polymerase kappa | Q9UBT6 | purified Pol kappa, fluorescent DNA synthesis assay, 10 min | Potency, µM (doses to about 107 µM), without a hit: at the highest dose activity, negative = inhibition, actives largely listed as inhibitors | actives 0.53% (n = 400,000); further: potency means the concentration at half of the fitted maximal effect; on the % scale 0 is the no-effect control and ±100 the full control effect
Target sequence (Q9UBT6 whole entry, looked up): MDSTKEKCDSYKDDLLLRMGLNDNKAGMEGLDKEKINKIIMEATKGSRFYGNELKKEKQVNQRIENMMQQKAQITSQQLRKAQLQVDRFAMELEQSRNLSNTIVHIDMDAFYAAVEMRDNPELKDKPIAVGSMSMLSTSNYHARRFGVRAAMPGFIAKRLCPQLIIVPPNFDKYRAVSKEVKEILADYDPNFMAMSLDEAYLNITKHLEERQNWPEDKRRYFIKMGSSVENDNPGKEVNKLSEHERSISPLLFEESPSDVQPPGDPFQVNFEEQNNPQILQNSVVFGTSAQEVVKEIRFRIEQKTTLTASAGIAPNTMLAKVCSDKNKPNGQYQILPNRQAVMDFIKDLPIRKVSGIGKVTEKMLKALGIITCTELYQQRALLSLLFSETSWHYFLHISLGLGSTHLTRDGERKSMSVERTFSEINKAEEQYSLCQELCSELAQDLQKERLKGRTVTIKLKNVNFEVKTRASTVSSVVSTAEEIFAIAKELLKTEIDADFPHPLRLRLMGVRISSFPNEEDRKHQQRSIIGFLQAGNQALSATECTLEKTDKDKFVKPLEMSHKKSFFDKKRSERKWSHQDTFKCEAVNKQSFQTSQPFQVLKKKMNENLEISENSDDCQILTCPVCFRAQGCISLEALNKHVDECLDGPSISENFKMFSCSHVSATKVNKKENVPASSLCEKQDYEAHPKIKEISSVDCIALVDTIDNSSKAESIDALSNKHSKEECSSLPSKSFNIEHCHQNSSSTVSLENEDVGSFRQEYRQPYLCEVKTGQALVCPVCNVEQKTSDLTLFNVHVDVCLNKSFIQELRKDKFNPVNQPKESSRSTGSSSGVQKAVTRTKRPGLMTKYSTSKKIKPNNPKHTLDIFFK
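Enzyme at 10 nM met test compounds for 15 min at room temperature. Substrate addition (50 nM final) began the reaction, which was monitored by fluorescence at 0 and 10 min.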
Pol eta inh = blocks human DNA polymerase eta activity; actives 1.2% (n = 390,000); Q9Y253; recombinant Pol eta, fluorescent DNA replication assay; Potency, µM (highest dose often 114 µM), without a hit: top-dose activity change, negative = inhibition, usual class: inhibitors; further: potency means the concentration at half of the fitted maximal effect; on the % scale 0 is the no-effect control and ±100 the full control effect
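Pol eta (10 nM) was preincubated with compounds for 15 min at room temperature, after which fluorescent replication substrate (50 nM final) was added to start the reaction. Fluorescence was read kinetically at 0 and 10 min.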
WRN inhibitor = blocks human WRN helicase; AID 651768; Potency, µM (titrated, usually from 114 µM), for inactives: at the highest dose activity change, negative = inhibition, most hits filed as inhibitors; actives 0.46% (n = 360,000); WRN helicase unwinding, fluorescent forked duplex, kinetic; further: potency means the concentration at half of the fitted maximal effect; on the % scale 0 is the no-effect control and ±100 the full control effect; nearly all actives have a fitted effect of over 55% in size
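Primary qHTS, 1536-well format. 20 nM WRN + compound, 15 min RT; start with 100 nM forked fluorophore/quencher duplex, 2 mM ATP (final); kinetic read ex 525/em 598 nm.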
PI5P4Ka inh = blocks human PI5P4K alpha kinase activity; max response, %; AID 652105; PI5P4Kalpha enzyme, ADP-Glo luminescence, 60 min; stronger effect = lower value; P48426; actives 1.2% (n = 330,000); active means max response of -50% or lower; inconclusive means between -30% and -50%; inactive means -30% or higher; further: value at the top dose of about 77 µM; on the % scale 0 is the no-effect control and ±100 the full control effect
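Quantitative HTS of the MLSMR library against PI5P4Kalpha with substrate. ATP added last at 5 microM final; room temperature, 60 minutes. Remaining ATP depleted, ADP converted and read as luminescence.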
POLI inh = blocks human DNA polymerase iota activity. Q9UNA4. Pol iota fluorescent replication assay, 10 min. Potency, µM (series often up to 115 µM), for the others: at the highest dose activity, negative = inhibition, usual class: inhibitors. actives 1% (n = 390,000). AID 588590; further: potency means the concentration at half of the fitted maximal effect
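Pol iota at 10 nM preincubated 15 min with compounds at room temperature; reaction started with fluorescent substrate, 50 nM final. Fluorescence read kinetically at 0 and 10 min; buffer-only wells as negative control.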
POLB inh = blocks human DNA polymerase beta activity | P06746 | Pol beta primer extension/strand displacement, fluorescence kinetic | Potency, µM (titrated, usually from 114 µM), inactives show at the top dose activity change, negative = inhibition, usual class: inhibitors | actives 1.3% (n = 340,000) | AID 485314; further: potency means the concentration at half of the fitted maximal effect; on the % scale 0 is the no-effect control and ±100 the full control effect
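Homogeneous kinetic assay of primer extension and strand displacement by 10 nM Pol beta, preincubated 15 min at room temperature with compound before 50 nM substrate (final) was added. Read at 0 and 10 min; four-parameter Hill fit.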
* marks the source's active call; other numbers are inactive results; ? = inconclusive; / = no result shown; [ ] = remark or other dose. Unless noted, the call rests on the fitted dose curve; in most records, active means well fitted curve in the direction sought with a large enough effect; inconclusive means small, poorly fitted or top-dose-only effect, or another doubt; inactive means no such curve, though single readings can be large; an effect the other way counts as inactive or inconclusive.

SMILES | Pol kappa inh | Pol eta inh | WRN inhibitor | PI5P4Ka inh | POLI inh | POLB inh
Cc1cc(C(=O)O)ccc1-n1c(C)cc(/C=C(/C#N)C(=O)Nc2ccccc2)c1C | -9% | ? | ? | ? | 79µM* | -5%
C=CC(C)n1c(Br)nc2c1c(=O)[nH]c(=O)n2C (stereo unspecified) | -5% | -19% | 0% | -4 | 66% | 1%
CCN(c1ccc(C)cc1C)S(=O)(=O)c1nnc(NC(=O)c2ccc(F)cc2)s1 | -28% | -10% | / | / | ? | 18µM*
Cc1ccc(S(=O)(=O)N[C@@H](C)C(=O)N2CCC(C(=O)N[C@@H](Cc3ccccc3)C(=O)O)CC2)cc1 | -2% | 0% | -2% | -1 | -18% | 30%
N#CC1=C(N)n2c(s/c(=C\c3cccs3)c2=O)=C(C#N)C1c1cccs1 (stereo unspecified) | ? | 45µM* | -11%[11.6 µM] | -56* | ? | ?
Cc1ccc(-c2cc(C(=O)N/N=C/c3ccccc3O)n[nH]2)o1 | -1% | -15% | -2% | -29 | 23% | -28%
COC(C)(C)[C@H](O)COc1c2ccoc2cc2oc(=O)ccc12 | -20% | -4% | -6% | 7 | 5% | -24%
COc1ccccc1-c1nn2c(-c3ccccc3Cl)nnc2s1 | / | / | / | / | / | -8%
CCC1Nc2ncnc(N3CCCCC3)c2N(Cc2ccccc2)C1=O (stereo unspecified) | 2% | 89µM* | 7%[11.6 µM] | -3 | ? | /
O=C(COc1ccccc1Cl)Nc1cc(NC(=O)COc2ccccc2Cl)cc(C(=O)O)c1 | -13% | -17% | -34% | -14 | 140% | 79µM*
O=C(CNC(=O)c1cccs1)Nc1ccc2c(c1)OCCO2 | -2% | -2% | 3% | 4 | 9% | /
Cc1ccc(-c2nc(NC(=O)CSc3cc(C)c4ccccc4n3)ns2)cc1 | -22% | ? | -15% | 0 | -10% | 8.9µM*
CCCCn1c(N)c(N(CCOC)C(=O)c2cc(-c3ccccc3)nc3ccccc23)c(=O)[nH]c1=O | -4% | -12% | -19% | 7 | 10% | /
CN(C)c1ccc(O)c2c1C[C@@H]1C[C@H]3C(N(C)C)C(=O)C(C(N)=O)=C(O)[C@@]3(O)C(=O)C1=C2O (stereo partly specified) | -18%[60.1 µM] | / | / | / | / | /
O=C(COC(=O)/C=C/c1ccco1)Nc1ccccc1 | -32% | ? | 2%[11.6 µM] | -18 | ? | 22µM*
CCOC(=O)c1cccc(NC(=O)NC2COc3ccccc3C2)c1 (stereo unspecified) | -5%[60.1 µM] | 6% | / | / | 15% | 0%
COc1cccc(-c2nc(SCC(=O)Nc3nc(-c4ccccc4)c(C)s3)[nH]c(=O)c2C#N)c1 | -9% | 79µM* | -34% | ? | ? | ?
CC1=NN2C(=N)/C(=C\c3ccc(SCc4ccccc4)o3)C(=O)N=C2S1 | -14% | ? | ? | ? | ? | ?
CCOC(=O)Cc1csc(NC(=O)CSc2nc(-c3ccccc3)c(C#N)c(=O)[nH]2)n1 | 3% | -7% | -4% | -65* | -9% | 14%
O=C(CN1C(=O)C2CC=CCC2C1=O)NCC1COc2ccccc2O1 (stereo unspecified) | -17% | -12% | 0% | 5 | 23% | -5%
Cc1ccccc1-c1nn[nH]n1 | -12% | 1% | 8% | / | 6% | 11%
O=C(COCc1cc(-c2ccc(F)cc2)on1)Nc1cccc(C(F)(F)F)c1 | -3% | -19% | / | / | 13% | 33%
CCOC(=O)Cc1cc(=O)n2[nH]c(-c3ccc(C)cc3)cc2n1 | -38% | ? | -17%[57.1 µM] | / | 79µM* | 22µM*
O=C(c1cc(S(=O)(=O)N2CCCC2)c[nH]1)N1CCN(c2cccc(Cl)c2)CC1 | -5% | -32% | / | / | 1% | -9%
N#C/C(=C\c1ccc(-c2ccccc2C(=O)O)o1)c1nc2ccccc2[nH]1 | -23% | ? | 56µM* | -69* | 36% | -21%
COc1ccc(N(CC(=O)NCCSCc2ccco2)S(=O)(=O)c2ccccc2)cc1 | -7% | -3% | -7% | 0 | 38% | -11%
Cc1ccc(Nc2nc(N)nc(COC(=O)C3=COCCO3)n2)cc1 | -11% | -9% | -9% | 0 | -3% | /
